# Source: PubChem
# HT1080-NT tox = kills 2HG-producing HT-1080-NT fibrosarcoma cells; Potency, µM (doses to about 46.1 µM), inactives show top-dose activity, negative = less viability, hits mostly cytotoxic; 1.6% of 360,000 active; HT-1080-NT fibrosarcoma viability, CellTiter-Glo ATP luminescence, 48 h;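 also: NT is the 2HG producing partner of a matched IDH1 knockdown line; potency is read from the fitted curve at half-maximal effect; 0% = DMSO-treated cells and -100% = media-only wells without cells; nearly all actives have a fitted effect of over 55% in size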
#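 HT-1080-NT; 750 cells/well; 5% FBS RPMI; 48 h compound, 37 degrees C; CellTiter-Glo luminescence; curve fitting and curve-class assignment.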
# DT40 TDP1 CPT = DT40-hTDP1 cell growth loss with CPT; chicken DT40 Tdp1-/-;hTDP1 cells + 20 nM CPT, ATP luminescence, 48 h; Potency, µM (doses to about 46.2 µM), without a hit: top-dose activity change, negative = growth inhibition, most hits filed as inhibitors; 12% of 420,000 active; AID 686979; also: potency is read from the fitted curve at half-maximal effect; nearly all actives have a fitted effect of over 55% in size
#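 Cell growth measured by CellTiter-Glo luminescence after a minimum 48 h, 37 C compound exposure with 20 nM CPT in Tdp1-knockout DT40 cells stably expressing hTDP1, seeded 400/well; qHTS titration format.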
# HT1080 IDH1KD tx = HT-1080 IDH1 knockdown cell toxicity (counter line); HT-1080 IDH1 knockdown viability, ATP luminescence, 48 h; Potency, µM (doses to about 46.1 µM), for the others: top-dose activity, negative = toxicity, usual class: cytotoxic; 2% of 360,000 active;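 also: potency is read from the fitted curve at half-maximal effect; 0% = DMSO wells and -100% = cell-free medium wells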
#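 Assay cells: HT-1080 with IDH1 knockdown, 750 per well, RPMI/5% FBS. Exposure: 48 h at 37 °C following 2 h pre-incubation. Read: CellTiter-Glo luminescence; fitted concentration-response, curve class assigned.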
# DT40 TDP1 no CPT = qHTS for Inhibitors of human tyrosyl-DNA phosphodiesterase 1 (TDP1): qHTS in cells in absence of CPT; Potency, µM (top dose mostly 46.2 µM), for the others: at the highest dose activity change, negative = growth inhibition, hits mostly inhibitors; 15% of 420,000 active; DT40 Tdp1-/- hTDP1 cells, no CPT, ATP luminescence, 48 h; also: potency is read from the fitted curve at half-maximal effect; nearly all actives have a fitted effect of over 55% in size
#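 Growth of hTDP1-complemented DT40 Tdp1-knockout cells is measured by ATP luminescence after at least 48 hr compound exposure at 37 °C, with DMSO substituting for the 20 nM CPT used in the parallel screen.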
# IL1B secr inh = blocks inflammasome-driven IL-1 beta release; THP-1 LPS/ATP IL-1B secretion, AlphaLISA, 16 h; stronger effect = lower value; activity change, % at 57.5 µM; 4.7% of 360,000 active; in the data active = activity change below about -50%; inconclusive = mostly about -30% to -49%
#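 THP-1 cells pretreated 1 hr with compounds (up to 57.5 uM final), then stimulated with LPS (250 ng/mL final) plus ATP (1.25 mM final); secreted IL-1B measured by AlphaLISA after 16 hr, decreased signal indicating inhibition.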
# Numbers without * were called inactive; ? = inconclusive; . = no result shown; [ ] = remark or other dose. Sampled rows, rich in hits. Any-hit rate of the full collection: about 19%. Unless noted, calls follow the shape of the dose curve; as a rule, active = well fitted curve in the direction sought with a large enough effect; inconclusive = small, poorly fitted or top-dose-only effect, or another doubt; inactive = no such curve, though single readings can be large; an effect the other way counts as inactive or inconclusive. Unless noted, % is scaled to controls: 0 for no effect and ±100 for the full control effect.
SMILES,HT1080-NT tox,DT40 TDP1 CPT,HT1080 IDH1KD tx,DT40 TDP1 no CPT,IL1B secr inh
COc1ccc(CNCC(O)(c2ccc(F)cc2)c2ccc(F)cc2)cc1,?,?,?,13µM*,-89.3*
CC(=O)c1ccc(NC(=O)C(C)N2CCN(C/C=C/c3ccccc3)CC2)cc1 (stereo unspecified),-12.2%,-15.6%,-1.2%,?,-1.8
Nc1nc2ccccc2n1/N=C/c1ccc(-c2ccccc2)o1,-13.9%,?,-11.3%,16.4µM*,-29.1
OC(COc1c(F)cc(Br)cc1F)CN1CCc2ccccc2C1 (stereo unspecified),-1.8%,?,1.5%,?,-7.1
COc1ccccc1C(CC(=O)Nc1nccs1)c1ccco1 (stereo unspecified),-4.4%,?,-11.9%,14.6µM*,-3.3
S=c1nccc(-c2ccc(Cl)cc2)[nH]1,14.2%,?,3.7%,20.6µM*,-7.3
OC1(c2ccc(Br)cc2)CCN(Cc2cccc(Br)c2)CC1,2.5%,20.6µM*,0.0%,?,-6.6
Cc1ccc2c(c1)C(c1ccccc1)N(C(=O)c1ccccc1F)CC(=O)N2 (stereo unspecified),.,18.4µM*,.,?,.
O=C1c2ccccc2C2N1CCCN2C(=O)c1sc2ccccc2c1Cl (stereo unspecified),-13.3%,18.4µM*,-21.6%,16.4µM*,39.3
NC(=O)CN1C(=O)NC2(CCCc3sccc32)C1=O (stereo unspecified),21.0%,8.3%,16.4%,-15.8%,9.0
O=C(Nc1ccc2c(c1)OCO2)c1cc(-c2cccc(O)c2)on1,23.1µM*,1.3%,11.6µM*,-20.4%,-6.4
CN(/N=C/c1ccc(O)cc1O)c1nc(-c2ccccc2)cc(-c2ccccc2)n1,?,20.6µM*,?,11.6µM*,-23.9
Cn1c(Sc2ccccc2Cl)c(C=O)c2ccccc21,6.3%,?,-13.7%,?,-62.7*
Cc1ccc(NC(=O)/C=C\C(=O)N(c2ccc(C(C)C)cc2)C(C(=O)NCc2ccco2)c2ccc(F)cc2)cc1 (stereo unspecified),.,14.6µM*,.,18.4µM*,.
Cc1ccc(S(=O)(=O)Nc2ccc(S(=O)(=O)N3CCCC3)cc2)cc1,2.2%,?,-1.8%,3.0%,-7.6
Cc1cccc(OCC(=O)NCC(c2cccs2)N2CCOCC2)c1 (stereo unspecified),0.0%,4.8%,0.8%,-19.4%,-0.8
CCCCn1c(=O)c(CCC(=O)OCC(=O)NCc2ccc(OC)c(OC)c2)nc2ccccc21,-9.3%,-11.1%,0.2%,-3.2%,22.8
COc1ccc(NC(=O)CSc2nc3ccccc3c(=O)n2CCCN2CCOCC2)c(OC)c1,3.9%,?,-11.7%,?,-18.9
CSc1nnc(-c2ccccc2)o1,2.6%,-2.1%,20.7%,0.2%,-18.4
C=CC[C@H](CC(=O)NCCO)C(=O)NCCOC(=O)[C@@H](CC=C)Cc1ccc(F)cc1,10.5%,-2.8%,0.4%,-11.8%,-3.3
CN(CC(=O)Nc1ccc(OC(F)(F)F)cc1)C(=O)Cc1c(Cl)cccc1Cl,-3.2%,-14.2%,-1.7%,?,-55.2*
O=C(Nc1ccc(Cl)cc1Cl)c1cc(S(=O)(=O)NCc2ccc3c(c2)OCO3)ccc1F,.,-18.3%,.,-13.8%,.
CC1C(=O)NN=C1C(=O)N/N=C/c1ccco1 (stereo unspecified),-3.7%,?,17.7%,?,0.2
CC(C)(C)c1ccc(C(=O)N2CCC(C(=O)NC3CCCCCC3)CC2)cc1,-25.7%,?,-12.0%,20.6µM*,?
COc1ccc2[nH]c(=O)c(C(c3nnnn3C3CCCCC3)N3CCN(C)CC3)cc2c1 (stereo unspecified),1.0%,-6.9%,-5.5%,7.7%,11.5
SMILES,HT1080-NT tox,DT40 TDP1 CPT,HT1080 IDH1KD tx,DT40 TDP1 no CPT,IL1B secr inh
Cc1cc([N+](=O)[O-])nn1CC(=O)NC(C)c1ccccc1 (stereo unspecified),1.5%,12.0%,13.9%,-1.2%,16.5
COc1ccc(Br)cc1/C=N/NC(=O)CNC(=O)/C=C/c1ccccc1,?,16.4µM*,?,13µM*,88.5
Cc1sc2ncn(CC(=O)N3CCN(c4ccccn4)CC3)c(=O)c2c1S(=O)(=O)N1CCC(C)CC1,0.6%,4.4%,10.0%,-19.5%,11.7
CN1CCN(C(=O)C[C@@H]2CC[C@@H]3[C@H](COC[C@@H](O)CN3Cc3cccc(Cl)c3)O2)CC1,16.7%,-24.1%,14.1%,-20.4%,11.9
COc1ccccc1NC(=O)c1oc2ccccc2c1NC(=O)c1ccco1,5.4%,-18.4%,-7.9%,?,0.2
CC(=O)Nc1ccc(NC(=O)c2cccc(S(=O)(=O)N3CCCCCC3)c2)cc1,-26.9%,?,?,?,83.1
CCCCCCCC(=O)N/N=C/c1ccc(Br)cc1,6.5%,?,-27.2%,14.6µM*,-8.8
CCOC(=O)N1C(=O)[C@](c2ccc(Cl)cc2)(C(C)C)N1C(=O)OCC,-20.5%,18.4µM*,-29.5%,14.6µM*,-98.2*
Cc1ccc2nc(N3CCN(S(=O)(=O)c4ccc(C)c(Cl)c4)CC3)c(C#N)cc2c1,?,20.6µM*,?,20.6µM*,10.3
COc1ccc2c(c1)c(C(=O)N/N=C/c1ccc(O)c(O)c1)c(C)n2C,-16.2%,?,-24.0%,25.9µM*,34.2
COCCCNC(=S)N/N=C/c1ccccc1O,-1.9%,2.59µM*,-5.6%,0.581µM*,4.3
Cc1ccc(NC(=O)CCNC(=O)c2ccc(Br)cc2)cc1S(=O)(=O)N1CCOCC1,3.2%,-5.9%,-1.7%,?,-16.1
Cc1cc(C)cc(C(=O)N(C)[C@H](Cc2ccc(-c3ccccc3)cc2)C(=O)N[C@@H](Cc2c[nH]c3ccccc23)C(=O)O)c1,.,0.4%,.,-24.7%,.
COc1ccccc1NC(=O)C1=C(C)Nc2c(C(=O)Nc3ccc(F)cc3)cnn2C1c1ccc(Cl)cc1 (stereo unspecified),.,13µM*,.,?,.
CCc1ccc(NC(=O)C(=O)NCCN2CCN(C(=O)c3ccc(OC)cc3)CC2)cc1,-2.7%,?,-12.6%,13µM*,-5.2
C[C@@H]1CCCCO[C@H](CN(C)C(=O)Nc2ccc(C(F)(F)F)cc2)[C@@H](C)CN([C@H](C)CO)C(=O)c2cc(NC(=O)c3ccncc3)ccc2O1,-12.7%,20.6µM*,-6.1%,14.6µM*,-15.7
